About 83,000 compounds went through this panel and 20% of them were active in at least one assay; those are over-represented in the sample as a whole.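 Percent growth is the endpoint: 0 to 100 indicates growth inhibition (40 means 60% inhibition), 0 means no net growth, and negative values indicate cell death.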 Active and inactive are the calls of the source. Rule for the calls: active = growth percent below 10; inactive = the rest.

For one assay, the system named is MDA-MB-435 melanoma. Nature of the assay: NCI-60 one-dose screen, 48 h (100 = growth as untreated, 0 = no growth, -100 = all killed). To be noted: 10 µM unless noted.
For `C=CCc1c(O)c(C(=O)/C=C/c2ccc(Cl)cc2)c(OC)c2ccoc12`, the growth was 18.2% (inactive).

As for `COc1cc(-n2cc(-c3cc(O)c(C/C=C(\C)CCC=C(C)C)c(O)c3)nn2)cc2c1O[C@]1(C)CC[C@@H](O)C(C)(C)[C@H]1C2`, the growth is 16.6% (inactive).

In the case of `O=C(CSc1nc2ccc([N+](=O)[O-])cc2[nH]1)Nc1cccc(C(F)(F)F)c1`, the growth is 13.8% (inactive).

As to `COc1ccc(C(=O)Nc2ncc(Cc3ccc(F)cc3)s2)cc1`, the growth is 2.51% (active).

As to `COc1cc(-c2nc3cc(Cl)c(Cl)cc3[nH]2)ccc1OCC(=O)N=Nc1c(O)[nH]c2ccc([N+](=O)[O-])cc12`, the growth was 81.9% (inactive).

`CCOC(=O)c1cc2c(=O)oc3ccccc3c2oc1=O`: the growth was 111% (inactive).

Turning to `c1cc2[nH]ncc2cc1-c1nc2ccc3[nH]ncc3c2c2c1CCCC2`, the growth was 2.02% (active).

As for `Cc1cccc2c1NC(=O)C2(c1ccc(O)cc1)c1ccc(O)cc1`, the growth is 105% (inactive).

For the compound `CCOC(=O)C(=Cc1cccc(Cl)c1)C(=O)OCC`, the growth was 6.41% (active).

The next assay concerns SW-620 colon. The description is as above. To be noted: 10 µM unless noted.
For the compound `O=C(Cn1c(-c2ccc([N+](=O)[O-])cc2)nc2ccccc21)NNC(=O)c1cccnc1`, the growth is 103% (inactive).

As for `O=C(Cn1cc(CN2C(=O)c3ccccc3S2(=O)=O)nn1)Nc1nc2ccccc2s1`, the growth was 105% (inactive).

In the case of `CCN1CC(=O)N(/N=C2\C(=O)Nc3ccccc32)C1=S`, the growth is 87% (inactive).

As for `O=C1NCCC12CCN(c1c(Cl)cncc1-c1ccc(O)cc1)CC2`, the growth is 99.6% (inactive).

On to `COP(=O)(OC)C(C)(C)CC(=O)CC(C#N)(C#N)C(C#N)C#N`, for which the growth is 104% (inactive).

Regarding `COc1ccc(-c2nc3c(c(-c4ccccc4)nn3-c3ccccc3)c(-c3ccc(N4CCN(C)CC4)cc3)c2C#N)cc1`, the growth was 85.6% (inactive).

For `C#Cc1cccc(Nc2ncnc3ccc(-c4cncc(NS(C)(=O)=O)c4)cc23)c1`, the growth is 31.1% (inactive).

For `Cc1ccc(Sc2nnc(/N=C3\C(=O)Nc4ccccc43)s2)cc1`, the growth was 96.2% (inactive).

Turning to `CN(C)c1ccc(/C=C/C(=O)c2ccc(-n3cc(CN4CCN(c5cc6c(cc5F)c(=O)c(C(=O)O)cn6C5CC5)CC4)nn3)cc2)cc1`, the growth is 43.2% (inactive).

Take `CCOC(=O)CSc1ncnc2c1c(-c1ccccc1)c(-c1ccccc1)n2-c1ccc(C)cc1`: the growth is 81.2% (inactive).

Consider `O=C(CCCCCCN1CC(=O)N2[C@H](c3cc(Br)cs3)c3[nH]c4ccccc4c3C[C@H]2C1=O)NO`, for which the growth was 8.76% (active).

Consider `Cn1c(O)c(C=NCCN=Cc2c(O)n(C)c(=O)n(C)c2=O)c(=O)n(C)c1=O`, for which the growth was 107% (inactive).

Turning to `C/C(Nc1ccc(Cl)c(Cl)c1)=C1\CCOC1=O`, the growth was 111% (inactive).

Regarding `C=C1C(=O)O[C@H]2[C@H]1CC/C(COC(=O)CCSCCC(=O)OC/C1=C/CC[C@@]3(C)O[C@H]3[C@H]3OC(=O)C(=C)[C@@H]3CC1)=C\CC[C@@]1(C)O[C@@H]21`, the growth is -23.5% (active).

In the case of `Cc1ccc(/C=N/Nc2nc(Nc3ccccc3)nc(-n3nc(C)cc3C)n2)cc1`, the growth was 48.8% (inactive).

For the compound `O=C(CCc1nnc(Cn2cnc3nc[nH]c3c2=O)o1)c1nc2ncccc2[nH]1`, the growth is 96% (inactive).

On to `O=C1NC(=O)c2c1c1c3ccccc3ccc1c1[nH]c3ccc(Br)cc3c21`, for which the growth was 18% (inactive).

As for `Nc1nc(=S)c2ncn(C3OC(COP(=O)(O)O)C(O)C3O)c2[nH]1` (centres undefined), the growth is 32.2% (inactive).

Turning to `CC12CCC3c4ccccc4CCC3(CO1)C2` (centres undefined), the growth was 106% (inactive).

For the compound `O=Cc1ccc([N+](=O)[O-])s1`, the growth is 62.5% (inactive).

As to `CC(C)c1ccc(COCc2cc(CN3CCCC3)c(O)c3ncccc23)cc1`, the growth was 3.8% (active).

As to `COCCNC(=O)c1ccc(-c2nc3ccc4[nH]ncc4c3c3c2CCCC3)cc1`, the growth is 11% (inactive).

With `C/C(=N/O)c1ccc(F)cc1`, the growth is 48.6% (inactive).

Regarding `COc1ccc2nc(NC(=O)CSc3nnc4n3S(=O)(=O)c3ccccc3N4C)sc2c1`, the growth was 107% (inactive).

In the case of `CN(Cc1ccc(C(F)(F)F)cc1)CC(O)C(=O)Nc1ccc(Cl)cc1` (centres undefined), the growth was -41.5% (active).

Consider `Cc1ccc2c3c(c(=O)[nH]c2c1)C1(C(C#N)=C(N)O3)c2cc(Br)ccc2-c2ccc(Br)cc21`, for which the growth was -36.5% (active).

For `CC1(C)CC[C@]2(c3nnc(-c4ccncc4)o3)CC[C@H]3C(=CC[C@H]4[C@@]3(C)CC[C@H]3C(C)(C)C(=O)CC[C@]43C)[C@@H]2C1`, the growth is 59% (inactive).

As for `C=C(C)[C@@H]1CC[C@]2(C(=O)N3CCN(C)CC3)CC[C@]3(C)[C@H](CC[C@@H]4[C@@]5(C)CC(=C/c6ccncc6)/C(=N/O)C(C)(C)[C@@H]5CC[C@]43C)[C@@H]12`, the growth is 72.8% (inactive).

On to `Oc1ccc(CCn2c(O)c(/C=C3\CN=c4ccccc4=N3)sc2=S)cc1`, for which the growth was 67.4% (inactive).

In the case of `CCNC(=O)c1[nH]cc(-c2ccccc2)c1-c1cc(OC)c2c(c1OC)OCO2`, the growth was 97.6% (inactive).

Regarding `C[C@]12C=CC(=O)C=C1CCC1C2[C@@H](O)C[C@@]2(C)C1CC[C@]2(O)C(=O)COC(=O)CCC(=O)O` (some centres undefined), the growth was 105% (inactive).

In the case of `C=CCc1c(O)c(C(=O)/C=C/c2ccc(Cl)cc2)c(OC)c2ccoc12`, the growth was 37.3% (inactive).

Take `COc1cc(-n2cc(-c3cc(O)c(C/C=C(\C)CCC=C(C)C)c(O)c3)nn2)cc2c1O[C@]1(C)CC[C@@H](O)C(C)(C)[C@H]1C2`: the growth is 11.7% (inactive).

With `O=C(CSc1nc2ccc([N+](=O)[O-])cc2[nH]1)Nc1cccc(C(F)(F)F)c1`, the growth is 28.2% (inactive).

In the case of `COc1ccc(C(=O)Nc2ncc(Cc3ccc(F)cc3)s2)cc1`, the growth was 31% (inactive).

`COc1cc(-c2nc3cc(Cl)c(Cl)cc3[nH]2)ccc1OCC(=O)N=Nc1c(O)[nH]c2ccc([N+](=O)[O-])cc12`: the growth is 82.7% (inactive).

With `CCOC(=O)c1cc2c(=O)oc3ccccc3c2oc1=O`, the growth is 105% (inactive).

For `c1cc2[nH]ncc2cc1-c1nc2ccc3[nH]ncc3c2c2c1CCCC2`, the growth is 9.28% (active).

With `Cc1cccc2c1NC(=O)C2(c1ccc(O)cc1)c1ccc(O)cc1`, the growth is 103% (inactive).

With `CCOC(=O)C(=Cc1cccc(Cl)c1)C(=O)OCC`, the growth was -46.6% (active).

(Values after PubChem BioAssay (NCI).)
